Active and inactive are the calls of the source.

Assay [1] has as its system Plasmodium falciparum Sir2 (PF13_0152, Sir2A). Briefly: pfSir2 binders on small-molecule microarrays, primary screen, biochemical, small-molecule microarray, 635 nm fluorescence (AID 1098).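 Also: score merges spot fluorescence intensity with its signal-to-noise ratio.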 The conditions noted are these: small-molecule microarray binding, fluorescence 635 nm; higher = more signal.
A short description of assay [2]: small-molecule microarray binders of probe aDKK1, primary screen, biochemical, biotinylated probe, 635/667 nm fluorescence (AID 1099).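 Also: score merges 667nm spot fluorescence with signal to noise across triplicate slides.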 Particulars: higher = more signal.
Assay [3] can be described thus: small-molecule microarray binders of probe aCHRDL2, primary screen, biochemical, biotinylated probe, 635/667 nm fluorescence (AID 1100). The conditions noted are these: higher = more signal.
The nature of assay [4]: splicing luciferase reporter signal modulators, primary screen, spliceosome inhibition project, cell-based, HEK293, splice +/- reporter (AID 1101).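 Also: HEK293 cells carrying a splicing-competent luciferase reporter gene; test concentration not given here.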 Particulars: luminescence, 24 h, higher = more signal, called active from +8 up or from −8 down.
Assay [5] concerns the target Fibroblast growth factor 10 (Homo sapiens) (UniProt O15520). Briefly: FGF10 binders on small-molecule microarrays, primary screen, biochemical, small-molecule microarray, 635 nm fluorescence (AID 1102). The conditions noted are these: FGF10 binding, fluorescence 635 nm, higher = more signal.
Assay [6] has as its system glycogen synthase kinase-3 (GSK3A per assay name; protocol says GSK3B). Briefly: GSK3 binders on small-molecule microarrays, primary screen, biochemical, small-molecule microarray, 635 nm fluorescence, GSK3A (AID 1103). Also: the record names both GSK3A and GSK3B. The conditions noted are these: small-molecule microarray binding, fluorescence 635 nm; higher = more signal.
Assay [7] has as its target Epidermal growth factor receptor (Homo sapiens) (UniProt P00533). As to the kind of experiment: EGFR binders on small-molecule microarrays, primary screen, biochemical, small-molecule microarray, 635 nm fluorescence (AID 1104).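 Also: score merges 667 nm emission intensity with spot signal to noise over triplicate slides.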 Particulars: EGFR binding, higher = more signal.
Assay [8] addresses Follistatin-related protein 3 (Homo sapiens) (UniProt O95633). As to the kind of experiment: FSTL3 binders on small-molecule microarrays, primary screen, biochemical, small-molecule microarray, 635 nm fluorescence (AID 1105).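 Also: score merges emission near 667 nm and signal to noise per printed spot across three slides.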 Particulars: FSTL3 binding, higher = more signal.
In assay [9] the target is Dickkopf-related protein 1 (Homo sapiens) (UniProt O94907). Briefly: DKK1 binders on small-molecule microarrays, primary screen, biochemical, small-molecule microarray, 635 nm fluorescence scan (AID 1106).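 Also: score merges emission near 667 nm with signal to noise over three replicate slides.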 The conditions noted are these: DKK1 binding, higher = more signal.
In assay [10] the test system is Inhibin beta A chain (activin A). As to the kind of experiment: INHBA (activin A) binders on microarrays, primary screen, biochemical, small-molecule microarray, 635 nm fluorescence scan (AID 1107).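 Also: mouse activin A protein probed at 4.33 µg/mL on printed slides; score merges bound-protein fluorescence near 667 nm with spot signal-to-noise.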 The conditions noted are these: small-molecule microarray binding, higher = more signal.
For assay [11], the system named is Human papillomavirus type 1a protein E7 (residues 44-93). As to the kind of experiment: HPV1a E7 fragment binders on microarrays, primary screen, biochemical, small-molecule microarray, residues 44-93, 635 nm fluorescence (AID 1108).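 Also: E7 fragment applied at 1 µg/mL in TBST for 1 h at 4 C; score combines spot fluorescence with its signal to noise ratio.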 The conditions noted are these: small-molecule microarray binding, fluorescence 635 nm; higher = more signal.
A short description of assay [12]: modulators of HCV replicon luciferase signal, primary screen, HCV replication inhibitor project, Huh7 cells, luciferase reporter (AID 1109).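 Also: huh7 hepatoma cells harbouring a luciferase neomycin HCV replicon reporter; luciferase luminescence as measure of HCV replicon replication; test concentration not given here.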 Particulars: 48 h, higher = more signal. On the technique in general: A replicon is a self-replicating genome or part of one, used to study replication in cells.
For assay [13], the target named is Left-right determination factor 2 (Homo sapiens) (UniProt O00292). As to the kind of experiment: LEFTY2 binders on small-molecule microarrays, primary screen, biochemical, small-molecule microarray, 635 nm fluorescence scan (AID 1110). The conditions noted are these: LEFTY2 binding, higher = more signal.
Assay [14] has as its target Calmodulin-1 (Homo sapiens) (UniProt P0DP23). As to the kind of experiment: CALM1 binders on microarrays, EGTA buffer, profiling panel, biochemical, small-molecule microarray, Cy5-labelled CALM1 (AID 1111).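 Also: labelled calmodulin applied in Tris saline Tween buffer holding calcium plus EGTA and DTT.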 The conditions noted are these: Cy5-CALM1 binding fluorescence, higher = more signal.
The target is the same in assay [15]. Briefly: calcium-bound CALM1 binders on microarrays, profiling panel, artefact control for SMM control-protein annotation, biochemical, small-molecule microarray, Cy5-labelled CALM1, plus calcium (AID 1112).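 Also: score merges spot fluorescence with signal to noise from triplicate slides.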 The conditions noted are these: Cy5-CALM1 binding fluorescence, higher = more signal.
Assay [16] in a line: small-molecule microarray binders of probe aWnt5a, primary screen, biochemical, biotinylated probe, 635/667 nm fluorescence (AID 1113).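 Also: score merges 667 nm fluorescence intensity with signal-to-noise per printed feature.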 The conditions noted are these: higher = more signal.
Assay [17] is described as follows: small-molecule microarray binders of probe aShh, primary screen, biochemical, biotinylated probe, 635/667 nm fluorescence (AID 1114).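 Also: probe is biotin-labelled aShh protein from a stem cell growth factor screen; measures binding of labelled protein to compounds printed on the slide; score merges feature fluorescence at 667 nm with signal-to-noise.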 The conditions noted are these: higher = more signal.
A short description of assay [18]: small-molecule microarray binders of probe aNog, primary screen, biochemical, biotinylated probe, 635/667 nm fluorescence (AID 1115).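 Also: probe is biotinylated aNog protein used at 0.15 µg/mL for 1 h at 4 C; z-score combines 667 nm fluorescence of each spot with its signal to noise.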 The conditions noted are these: higher = more signal.
Assay [19] addresses Torsin-1A-interacting protein 1 (Homo sapiens) (UniProt Q5JTV8). Briefly: LAP1 binders from COS7 cell lysate, primary screen, small-molecule microarray, 635/667 nm fluorescence (AID 1116). The conditions noted are these: COS7-hLAP1 lysate binding, 635 nm fluorescence, higher = more signal.
Assay [20] deals with Alpha-bungarotoxin (Bungarus multicinctus) (UniProt P60615). As to the kind of experiment: alpha-bungarotoxin binders on microarray, profiling panel, artefact control for SMM control protein annotation, biochemical, small-molecule microarray, Alexa647 label, 635/667 nm fluorescence (AID 1117). Particulars: alpha-BTX-A647 binding fluorescence, higher = more signal.
Chain of Alpha-bungarotoxin (Bungarus multicinctus) (P60615 whole entry, looked up): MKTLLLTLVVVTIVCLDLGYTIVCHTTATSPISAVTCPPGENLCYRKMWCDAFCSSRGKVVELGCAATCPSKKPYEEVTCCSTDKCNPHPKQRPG

Chain of Torsin-1A-interacting protein 1 (Homo sapiens) (Q5JTV8 whole entry, looked up): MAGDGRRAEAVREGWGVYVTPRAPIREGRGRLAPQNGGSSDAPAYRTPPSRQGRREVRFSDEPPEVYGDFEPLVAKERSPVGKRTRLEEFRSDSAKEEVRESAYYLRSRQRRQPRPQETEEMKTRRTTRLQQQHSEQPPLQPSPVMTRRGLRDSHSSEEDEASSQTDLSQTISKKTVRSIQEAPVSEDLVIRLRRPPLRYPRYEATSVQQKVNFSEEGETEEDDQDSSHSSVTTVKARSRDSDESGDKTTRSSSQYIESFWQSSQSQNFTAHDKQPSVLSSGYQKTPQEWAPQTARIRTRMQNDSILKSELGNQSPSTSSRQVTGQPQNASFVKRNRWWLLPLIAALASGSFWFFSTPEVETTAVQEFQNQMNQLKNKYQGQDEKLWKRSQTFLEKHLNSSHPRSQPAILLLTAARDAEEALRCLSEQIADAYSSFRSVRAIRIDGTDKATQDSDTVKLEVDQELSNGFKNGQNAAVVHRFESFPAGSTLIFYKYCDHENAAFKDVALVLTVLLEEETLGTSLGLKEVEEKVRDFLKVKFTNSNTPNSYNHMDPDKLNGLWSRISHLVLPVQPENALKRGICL
Chain of Follistatin-related protein 3 (Homo sapiens) (O95633 whole entry, looked up): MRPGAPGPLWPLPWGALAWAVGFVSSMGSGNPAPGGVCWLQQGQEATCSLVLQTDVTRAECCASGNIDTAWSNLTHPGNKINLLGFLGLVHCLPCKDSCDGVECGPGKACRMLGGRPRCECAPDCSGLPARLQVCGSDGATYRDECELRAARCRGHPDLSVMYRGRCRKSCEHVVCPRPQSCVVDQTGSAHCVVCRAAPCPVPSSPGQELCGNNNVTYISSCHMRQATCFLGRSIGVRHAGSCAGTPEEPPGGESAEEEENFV
Chain of Epidermal growth factor receptor (Homo sapiens) (P00533 whole entry, looked up): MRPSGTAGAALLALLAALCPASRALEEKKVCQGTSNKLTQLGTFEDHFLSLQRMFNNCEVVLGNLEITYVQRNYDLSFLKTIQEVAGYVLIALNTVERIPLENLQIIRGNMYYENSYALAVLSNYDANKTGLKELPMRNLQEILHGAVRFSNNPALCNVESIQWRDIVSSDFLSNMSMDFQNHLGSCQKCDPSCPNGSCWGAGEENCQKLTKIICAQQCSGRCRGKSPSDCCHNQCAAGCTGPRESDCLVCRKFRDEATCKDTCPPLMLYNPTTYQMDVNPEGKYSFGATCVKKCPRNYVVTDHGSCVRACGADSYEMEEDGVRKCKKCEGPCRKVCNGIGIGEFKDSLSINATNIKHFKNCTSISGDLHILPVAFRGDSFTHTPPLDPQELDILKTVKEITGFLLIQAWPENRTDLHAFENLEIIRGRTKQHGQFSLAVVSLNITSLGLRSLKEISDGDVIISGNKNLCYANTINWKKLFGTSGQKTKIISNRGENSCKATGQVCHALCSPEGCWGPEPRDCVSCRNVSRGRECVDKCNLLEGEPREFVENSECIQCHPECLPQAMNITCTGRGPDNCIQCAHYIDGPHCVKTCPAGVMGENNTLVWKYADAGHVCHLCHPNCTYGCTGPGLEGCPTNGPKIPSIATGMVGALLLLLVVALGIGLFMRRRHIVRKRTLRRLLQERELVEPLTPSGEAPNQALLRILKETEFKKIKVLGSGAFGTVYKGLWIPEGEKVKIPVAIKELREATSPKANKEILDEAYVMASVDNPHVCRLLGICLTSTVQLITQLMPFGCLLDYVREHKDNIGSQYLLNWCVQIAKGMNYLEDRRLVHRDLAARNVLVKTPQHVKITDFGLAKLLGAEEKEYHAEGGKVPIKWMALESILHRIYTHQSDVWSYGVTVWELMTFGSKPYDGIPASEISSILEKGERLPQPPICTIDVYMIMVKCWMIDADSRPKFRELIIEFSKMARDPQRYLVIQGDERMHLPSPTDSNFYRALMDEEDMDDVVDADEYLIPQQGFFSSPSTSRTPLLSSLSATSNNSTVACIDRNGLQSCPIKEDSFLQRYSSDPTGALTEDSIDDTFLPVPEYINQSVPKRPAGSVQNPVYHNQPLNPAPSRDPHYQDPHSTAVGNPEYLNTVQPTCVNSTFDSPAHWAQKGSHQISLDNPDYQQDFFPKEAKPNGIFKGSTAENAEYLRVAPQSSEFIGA
Chain of Left-right determination factor 2 (Homo sapiens) (O00292 whole entry, looked up): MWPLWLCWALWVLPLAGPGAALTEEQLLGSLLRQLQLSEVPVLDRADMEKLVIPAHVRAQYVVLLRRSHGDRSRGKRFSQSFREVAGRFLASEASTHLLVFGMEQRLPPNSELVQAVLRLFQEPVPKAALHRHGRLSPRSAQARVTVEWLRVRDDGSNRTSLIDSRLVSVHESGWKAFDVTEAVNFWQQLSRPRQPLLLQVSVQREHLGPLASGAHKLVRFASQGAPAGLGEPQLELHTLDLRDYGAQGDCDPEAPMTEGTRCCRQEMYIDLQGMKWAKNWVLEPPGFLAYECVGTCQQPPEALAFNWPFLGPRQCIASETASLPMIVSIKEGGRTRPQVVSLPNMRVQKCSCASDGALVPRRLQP
Chain of Dickkopf-related protein 1 (Homo sapiens) (O94907 whole entry, looked up): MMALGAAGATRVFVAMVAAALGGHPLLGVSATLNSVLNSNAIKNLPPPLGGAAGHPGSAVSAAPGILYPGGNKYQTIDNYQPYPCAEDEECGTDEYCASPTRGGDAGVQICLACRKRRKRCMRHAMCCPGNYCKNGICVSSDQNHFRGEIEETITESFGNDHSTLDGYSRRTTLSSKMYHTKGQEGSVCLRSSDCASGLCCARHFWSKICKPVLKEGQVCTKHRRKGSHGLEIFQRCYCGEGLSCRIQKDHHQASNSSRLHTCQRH
Chain of Fibroblast growth factor 10 (Homo sapiens) (O15520 whole entry, looked up): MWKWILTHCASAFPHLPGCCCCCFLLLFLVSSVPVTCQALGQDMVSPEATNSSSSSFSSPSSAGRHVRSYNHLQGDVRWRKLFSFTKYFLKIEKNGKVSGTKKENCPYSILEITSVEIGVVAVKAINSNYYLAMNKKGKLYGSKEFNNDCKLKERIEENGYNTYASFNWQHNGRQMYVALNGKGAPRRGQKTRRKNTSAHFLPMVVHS

On to `NC(=O)[C@@H]1[C@H]2C(=O)O[C@H](c3ccccc3)[C@H](c3ccccc3)N2[C@H](c2ccc(OCCO)cc2)[C@@]12C(=O)Nc1ccc(C#CC3=CCCCC3)cc12`, for which the composite z-score in assay [1] was 1.36; in assay [2], -0.134; in assay [3], -0.233; in [5], 1.21; in assay [6] it was 1.32; in [7], 0.544. Further, the composite z-score in assay [8] was found to be 0.588; in assay [9], 0.372; in assay [10] it was 0.357; in assay [11], 1.36; in [13], 0.759; in assay [14], 0.658. Also, the composite z-score is -0.223 in assay [15]; 0.0182 in assay [16]; 0.031 in [17]; 0.0415 in assay [18]; 1.06 in assay [19]; 0.711 in [20]. The z-score is -0.857 (inactive) in [4] and -3.2 in [12].
Turning to `CCCCN1CC=CC23O[C@@H]4C=CCCOC(=O)C4[C@H]2C(=O)N(CCCCCO)[C@@H]3C1=O` (stereo not given in full), the composite z-score is 1.2 in [1]; -0.359 in assay [2]; 0.413 in assay [3]; -1.1 in assay [5]; -0.649 in [6]; -0.95 in [7]. Also, the composite z-score in assay [8] was -1.15; in assay [9], -0.787; in assay [10] it was 0.26; in assay [11], -0.977; in [13], -0.646; in assay [14] it was -0.107. Besides, the composite z-score in assay [15] is -0.589; in assay [16], -0.208; in assay [17], -0.138; in assay [18], -0.033; in [19], -0.865; in assay [20] it was 0.0086. Also, the z-score is -0.268 (inactive) in assay [4] and -0.698 in assay [12].
For `Cc1ccc(S(=O)(=O)N2C[C@@H](C(=O)O)[C@H](Sc3ccccc3)C[C@H]2c2ccccc2)cc1`, the composite z-score in [1] is 1.47; in assay [2], 0.707; in assay [3] it was 0.999; in assay [5] it was 1.15; in assay [6] it was 0.586; in assay [7] it was 0.14. Also, the composite z-score in [8] was 1.29; in assay [9], -0.503; in assay [10], 0.49; in assay [11] it was 1.14; in assay [13], 0.0026; in assay [14], 1.61. Further, the composite z-score in assay [15] is -0.127; in [16], 0.0775; in [17], 0.0684; in [18], 1.45; in assay [19], 1.97; in assay [20], 0.729. For the same compound, the z-score in assay [4] is 1.64 (inactive); in assay [12], -0.697.
As to `O=C1O[C@@H](c2ccccc2)[C@@H](c2ccccc2)N2[C@@H](c3ccccc3OCCO)[C@]3(C(=O)Nc4ccc(C#CC5(O)CCCCCC5)cc43)[C@@H](C(=O)N3CCN(c4ncccn4)CC3)[C@H]12`, the composite z-score in assay [1] was 0.448; in assay [2] it was -0.125; in assay [3], 0.304; in assay [5], 0.878; in assay [6] it was 1.06; in assay [7], 0.301. Also, the composite z-score in [8] was 0.463; in [9], 0.439; in assay [10], -0.431; in assay [11], 1.38; in assay [13], 0.409; in [14] it was 0.586. The composite z-score in assay [15] is 0.671; in assay [16], -0.0165; in [17] it was -0.0234; in [18], 0.118; in assay [19] it was 1.5; in assay [20] it was 0.894. Besides, the results for the z-score in [4] and in [12] were -0.562 (inactive) and -2.29, respectively.
For the compound `COc1cc2c(cc1O)C=[N+](Cc1cc3c(cc1Br)OCO3)CC2`, the composite z-score in [1] was 1.73; in assay [2] it was 0.0055; in [3], 0.591; in assay [5], -0.445; in [6], -1.06; in assay [7] it was -0.486. Besides, the composite z-score in [8] is -1.04; in [9], -1.05; in assay [10] it was 0.655; in [11], -0.411; in assay [13], -0.678; in assay [14], -1.01. In addition, the composite z-score in assay [15] was -0.0978; in assay [16], -0.16; in [17], -0.16; in assay [18], -0.492; in assay [19], -0.479; in [20], -2.64. The z-score in [4] is -0.244 (inactive); in assay [12] it was -0.537.
Turning to `COCCOC(=O)N1C(=O)[C@@]2(c3ccccc31)[C@H](C(=O)N1CCc3cc(OC)c(OC)cc3C1)[C@H]1C(=O)O[C@H](c3ccccc3)[C@H](c3ccccc3)N1[C@@H]2c1ccc(O)cc1`, the composite z-score in assay [1] amounted to 1.38; in [2] it was 0.0664; in assay [3] it was 0.299; in assay [5], 0.375; in assay [6], 0.691; in assay [7] it was 0.431. Besides, the composite z-score is 0.671 in assay [8]; 0.503 in [9]; 0.407 in [10]; 1.13 in assay [11]; 0.337 in [13]; 1.38 in assay [14]. Further, the composite z-score in [15] was 0.116; in assay [16], -0.0125; in [17] it was -0.0769; in [18] it was 0.511; in assay [19], 1.94; in assay [20], 1.65. For the same compound, the z-score in assay [4] is 0.251 (inactive); in [12], -0.515.

Values taken from PubChem BioAssay.
